Reference: the supplement of paper PMC6555819

What follows are sequences tested on PPARg DBDmut IVT, anti-PPARg (DBD mutation: PPARg1 K132A/R137A, NR concentration 270 nM) (assay: PBM binding z-score (relative to random genomic background probes); higher = stronger binding; sequences stand for … in GC…GCGATTGACAGCGTAGAATGAAGG).
How it was run: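 Binding buffer was PBS pH 7.4 with 2% milk, 0.02% Triton X-100, 1 mM DTT, 0.2 mg/mL BSA and 0.4 mg/ml salmon testes DNA. In it, ligand-free nuclear receptor dimers were incubated 1 h on custom Agilent 4×180K protein-binding microarrays carrying double-stranded probes. Antibodies against each partner (one per run) detected binding, and z-scores were calculated against random background probes after regression normalization of scanned fluorescence.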

Row | Sequence | PBM binding z-score
1 | AGTATGAGGTTATTAAGATCAGGGAATTGCGGTC | 0.314
2 | TCTTGTAGATCAACAGGAGGTTTAGAAAGATCGA | 0.199
3 | TCGAGTAGGTTAGTCGGGTCATTCAGCCAACATA | -0.903
4 | CCTCGGAGGAAAACAGGAGGTCAGAGCTGCCAGA | -1.51
5 | CCTACTGGGCCATAGGTCATTGATTCCAATGCTC | 0.625
6 | CCTAGTTGGACAGGAGGTCACACACCGGATATGA | 0.338
7 | CATAGTTGGTCAGGAGGTCACACACCGGATATGA | 0.996
8 | CCTTACGGGTCACGAGGTAATAGCACGACGAGCG | 1.21
9 | TGGAGTAGGTTACCAATGGGGCATTCAGCTTTCT | 1.38
10 | GCGACTGGGGCAAAGCAGTTTACCATAAGGTTGG | -0.489
11 | CCTTACGGGTCACTGACAGGTTATAACATTTGGA | 0.266
12 | CTCGAAAGGGCGGTTGAGGTGAGTATACGGATAA | 0.0622
13 | CTCGAAAGGTCGCTTGAGGTGAGTATACGGATAA | 0.0176
14 | CCTACTGGGCCAAAAAGGTCGTTGATGCCGATAA | -1.31
15 | CCGACAGGGGCAAGGTTACCATAACGCACAGCCA | -0.66
16 | CCTAGTTGGTCAGGAGGTCACCCACCGGATATGA | -0.185
17 | GCATATAGGTAATACAAGGTGTAAGTCCGATTGT | 0.908
18 | AACTCTAGGTAACAAGTTCAGTGAAAGAGAGGAC | 0.445
19 | CCTGCTAGGCCATGGTCAGCTAATCTACAGTATG | -1.56
20 | AGTCAAAGTTAATCTAGGTAACGTAAGATATGCT | 1.19

Row | Sequence | PBM binding z-score
21 | CATACAGGGTCAGCTAGGTCAGAGTAGGGACGGC | 1.12
22 | CCTAGCAGGCCAATCTGGGTCAGTCAAGGCTTGA | -1.02
23 | ATATGTAGGTTAAGGGTCATTCATGTTGGTTCGC | 1.44
24 | TTACTAAGGTGAGCTGAGGTCGTTGATCCAACTC | 0.0653
25 | CAAACTAGGTCAAGGTCAAAGCCGGTTTGTGCCA | 0.00542
26 | CCTACTGGTCCAAAAAGGTCATTGATGCCGATAA | 0.0096
27 | TCATATACGTAAAAGGTGAAAGTCGGTGTGGTAA | 2.25
28 | ACTAGCAGGCCAAGTTTGGGTTACTCAAACAAAG | -0.888
29 | ATCTCTGGGTAAAGTTCAGTGAAAGATCGATAGA | 1.34
30 | CCTGCTAGGTCAATTGTCAGCTAAAGCAGCTCGC | -0.703
31 | ACTATTAGTTGACTTAGGGCAACCTATACGACGC | 1.54
32 | CGAACTAGGTCTTCCAGGACAGTGAATACATTGA | 0.129
33 | CCTTGCGGGTCACTCCAGGTTATAGCATCGGAGT | 0.356
34 | CCGAGTAGGCTATGGGGCATTCAGGCAACGGTGA | -1.15
35 | CAGCCTAGGTCAGGGCCAGAATAGGAGGAACGTT | -1.51
36 | AGTAAAAGTTCATCTAGGTAACGTAAGATATGCT | 1.83
37 | CATAAAGGGTCAGCTAGGCCAGAGTAGGGACGGC | 0.0542
38 | CGAACTAGGTCAAGGACACTGAATCTCCGCACGC | 0.508
39 | GTACCAAGGTGAATAGGTCGTTTATGAGTAGGCG | 0.34
40 | AGTCAAAGTTCAGGACGAGGTAACGCAAAGCACG | -0.132
